Assay results: the supplement of paper PMC12494721
Counter-ions that a name gives are not always drawn.

Legend:
Details in all cases: incubation time: 27 h, anaerobic, 37 °C;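 for the amine columns active = adjusted P below 0.05 in both replicates with a change the same way and a mean fold change under 0.8 or over 1.25; inactive = the rest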
[1] = test system: Clostridium sporogenes DSM 1664; assay: growth (OD595) fold change vs plate DMSO controls (fold change (ratio)); higher = more growth
How it was run: (§1)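 Growth is the fold change relative to the median of plate DMSO controls. Readings came from anaerobic mGAM cultures in 96-well plates grown for 27 h at 37 °C and read at 595 nm. They were blank-subtracted, corrected for compound background with 20 µM compound solutions in water, and converted to OD with a calibration factor of 5. Values are means of 2 biological replicates, and fold changes above 1.5 were set to NA.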

Escherichia coli IAI1 [2] = assay: as above
How it was run: as §1

[3] = test system: Klebsiella aerogenes DSM 30053; assay: as above
How it was run: as §1

[4] = test system: Ruminococcus gnavus DSM 108212; assay: as above
How it was run: as §1

[5] = test system: Klebsiella aerogenes DSM 30053; assay: fold change of Histamine concentration vs plate DMSO controls (fold change (ratio)); higher = more amine produced, active = hit call of the paper (significant change in both replicates, either direction)
How it was run: (§2)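 In 80 µL wells, cultures of four gut bacterial strains in mGAM started at OD 0.1 before a 1:1 dilution and grew anaerobically at 37 °C for 27 h. Compounds were added to 20 µM final, except sweeteners at 50 µM final. After extraction of whole cultures with cold acetonitrile/methanol plus 0.1% formic acid and centrifugation, amines were measured by LC–triple-quadrupole MS in dynamic MRM mode against external calibration curves, with within-batch drift correction. Values give fold change over DMSO controls on the same plate, averaged across 2 biological replicates.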

[6] = test system: Clostridium sporogenes DSM 1664; assay: fold change of Tryptamine concentration vs plate DMSO controls (fold change (ratio)); higher = more amine produced, active = hit call of the paper (significant change in both replicates, either direction)
How it was run: as §2

[7] = test system: Ruminococcus gnavus DSM 108212; assay: as above
How it was run: as §2

Escherichia coli IAI1 [8] = assay: fold change of Putrescine concentration vs plate DMSO controls (fold change (ratio)); higher = more amine produced, active = hit call of the paper (significant change in both replicates, either direction)
How it was run: as §2

[9] = test system: Klebsiella aerogenes DSM 30053; assay: as above
How it was run: as §2

Escherichia coli IAI1 [10] = assay: fold change of Cadaverine concentration vs plate DMSO controls (fold change (ratio)); higher = more amine produced, active = hit call of the paper (significant change in both replicates, either direction)
How it was run: as §2

[11] = test system: Klebsiella aerogenes DSM 30053; assay: as above
How it was run: as §2

[12] = test system: Ruminococcus gnavus DSM 108212; assay: fold change of 2-Phenylethylamine concentration vs plate DMSO controls (fold change (ratio)); higher = more amine produced, active = hit call of the paper (significant change in both replicates, either direction)
How it was run: as §2

Row | SMILES | growth [1] | growth (Escherichia coli IAI1 [2]) | growth [3] | growth [4] | fold change of Histamine concentration [5] | fold change of Tryptamine concentration [6] | fold change of Tryptamine concentration [7] | fold change of Putrescine concentration (Escherichia coli IAI1 [8]) | fold change of Putrescine concentration [9] | fold change of Cadaverine concentration (Escherichia coli IAI1 [10]) | fold change of Cadaverine concentration [11] | fold change of 2-Phenylethylamine concentration [12]
1 | CCC(Cc1c(I)cc(I)c(N)c1I)C(=O)O (centres undefined) [Iopanoic acid] (20 µM) | 0.989 | 1.13 | 1 | 1.05 | 0.999 (inactive) | 0.978 (inactive) | 0.879 (inactive) | 1.1 (inactive) | 0.994 (inactive) | 1.04 (inactive) | 0.985 (inactive) | 0.969 (inactive)
2 | C[C@H]1C[C@H]2[C@@H]3CCC4=CC(=O)C=C[C@]4(C)[C@@]3(F)[C@@H](O)C[C@]2(C)[C@@]1(O)C(=O)CO [Betamethasone] (20 µM) | 1.02 | 1.02 | 1.13 | 1.11 | 0.976 (inactive) | 0.979 (inactive) | 1.01 (inactive) | 1.07 (inactive) | 1.01 (inactive) | 1.04 (inactive) | 1.02 (inactive) | 0.968 (inactive)
3 | CC(=O)[C@H]1CC[C@H]2[C@@H]3C=CC4=CC(=O)CC[C@@]4(C)[C@@H]3CC[C@]12C [Dydrogesterone] (20 µM) | 1.08 | 0.983 | 0.99 | 0.994 | 1.03 (inactive) | 0.933 (inactive) | 0.978 (inactive) | 0.911 (inactive) | 1.01 (inactive) | 1.04 (inactive) | 0.983 (inactive) | 1 (inactive)
4 | Nc1nc2[nH]cnc2c(=S)[nH]1 [Tioguanine] (20 µM) | 1.3 | 0.969 | 1.09 | 0.899 | 1 (inactive) | 1.03 (inactive) | 1.01 (inactive) | 0.623 (active) | 0.987 (inactive) | 0.871 (inactive) | 0.998 (inactive) | 0.998 (inactive)
5 | Cc1ccc(O)c([C@H](CCN(C(C)C)C(C)C)c2ccccc2)c1 [Tolterodine tartrate] (20 µM) | 0.996 | 1.24 | 1.04 | 1.14 | 0.956 (inactive) | 1.01 (inactive) | 0.997 (inactive) | 1.27 (inactive) | 1.01 (inactive) | 0.926 (inactive) | 1 (inactive) | 0.994 (inactive)
6 | Clc1ccc(Cn2c(CN3CCCC3)nc3ccccc32)cc1 [Clemizole hydrochloride] (20 µM) | 1.15 | 1.01 | 1.05 | 0.643 | 0.939 (inactive) | 1.11 (inactive) | 0.858 (inactive) | 0.882 (inactive) | 0.958 (inactive) | 1.41 (active) | 1.01 (inactive) | 0.968 (inactive)
7 | COc1ccc(C(=O)NCc2ccc(OCCN(C)C)cc2)cc1OC [Itopride] (20 µM) | 1.15 | 1.1 | 1.08 | 1.2 | 0.925 (inactive) | 1.05 (inactive) | 1.04 (inactive) | 1.09 (inactive) | 0.98 (inactive) | 0.942 (inactive) | 1.06 (inactive) | 1.04 (inactive)
8 | CCCCc1ncc(/C=C(\Cc2cccs2)C(=O)O)n1Cc1ccc(C(=O)O)cc1 [Eprosartan mesylate] (20 µM) | 1.06 | 1.06 | 1.16 | 0.916 | 0.882 (inactive) | 1.08 (inactive) | 0.998 (inactive) | 0.975 (inactive) | 1 (inactive) | 0.963 (inactive) | 1.03 (inactive) | 1.02 (inactive)
9 | CCCCC1C(=O)N(c2ccccc2)N(c2ccccc2)C1=O [Phenylbutazone] (20 µM) | 1.03 | 0.993 | 1.01 | 1.02 | 1.05 (inactive) | 0.986 (inactive) | 0.969 (inactive) | 0.992 (inactive) | 1.05 (inactive) | 1.01 (inactive) | 1.04 (inactive) | 0.878 (inactive)
10 | CCC(=O)c1c(O)cc(O)cc1O [Flopropione] (20 µM) | 0.955 | 1.01 | 0.997 | 0.986 | 1.01 (inactive) | 1 (inactive) | 0.927 (inactive) | 1 (inactive) | 1.01 (inactive) | 1 (inactive) | 1 (inactive) | 0.896 (inactive)
11 | COC(=O)[C@H](Cc1ccccc1)NC(=O)[C@H](CC(=O)O)NCCCc1ccc(OC)c(O)c1 [Advantame] (50 µM) | 0.941 | 0.94 | 0.999 | 0.968 | 1 (inactive) | 0.973 (inactive) | 0.899 (inactive) | 0.932 (inactive) | 1.02 (inactive) | 1.04 (inactive) | 0.996 (inactive) | 0.9 (inactive)
12 | O=C(O)Cc1ccccc1Nc1c(Cl)cccc1Cl [Diclofenac sodium] (20 µM) | 0.954 | 0.984 | 0.986 | 1.03 | 1.06 (inactive) | 0.699 (active) | 0.988 (inactive) | 1.02 (inactive) | 1 (inactive) | 1.01 (inactive) | 1 (inactive) | 0.989 (inactive)
13 | CCN(CCO)CCCC(C)Nc1ccnc2cc(Cl)ccc12 (centres undefined) [Hydroxychloroquine sulfate] (20 µM) | 1.08 | 0.955 | 0.95 | 0.855 | 1.09 (inactive) | 0.967 (inactive) | 0.991 (inactive) | 0.915 (inactive) | 1.04 (inactive) | 0.999 (inactive) | 0.982 (inactive) | 1.02 (inactive)
14 | Nc1nc2c(ncn2COC(CO)CO)c(=O)[nH]1 [Ganciclovir] (20 µM) | 0.925 | 0.989 | 0.946 | 1.07 | 1.04 (inactive) | 1.06 (inactive) | 0.974 (inactive) | 1.02 (inactive) | 1.02 (inactive) | 1.03 (inactive) | 0.999 (inactive) | 0.954 (inactive)
15 | CCOc1ccc(NC(=O)CC(C)O)cc1 (centres undefined) [Bucetin] (20 µM) | 0.973 | 0.985 | 0.995 | 1.07 | 0.984 (inactive) | 0.999 (inactive) | 0.95 (inactive) | 0.997 (inactive) | 1.01 (inactive) | 0.977 (inactive) | 0.993 (inactive) | 0.936 (inactive)
16 | CCc1oc2ccccc2c1C(=O)c1cc(I)c(O)c(I)c1 [Benziodarone] (20 µM) | 0.283 | 0.975 | 1.01 | 0.707 | 1.03 (inactive) | 0.0565 (active) | 0.468 (active) | 1.03 (inactive) | 1.01 (inactive) | 1.05 (inactive) | 1.01 (inactive) | 0.489 (inactive)
17 | CN1c2cc(O)c(N=NC(N)=O)cc2CC1S(=O)(=O)O (centres undefined) [Carbazochrome sodium sulfonate] (20 µM) | 1.05 | 1.01 | 1.04 | 0.901 | 1.06 (inactive) | 0.976 (inactive) | 1.08 (inactive) | 1.01 (inactive) | 0.905 (inactive) | 0.975 (inactive) | 1.2 (inactive) | 1.21 (inactive)
18 | c1ccc2c(c1)-c1cccc3c1c-2cc1ccccc13 [Benzo[b]fluoranthene] (20 µM) | 1.08 | 0.997 | 1.04 | 1 | 0.993 (inactive) | 1.03 (inactive) | 1.02 (inactive) | 1 (inactive) | 1.02 (inactive) | 1.03 (inactive) | 1.01 (inactive) | 1.04 (inactive)
19 | OC(CCCN1CCCCC1)(c1ccccc1)c1ccccc1 [Diphenidol hydrochloride] (20 µM) | 1.03 | 1.08 | 1.01 | 1.26 | 1.06 (inactive) | 1.03 (inactive) | 0.963 (inactive) | 1.05 (inactive) | 1.02 (inactive) | 0.932 (inactive) | 0.981 (inactive) | 0.92 (inactive)
20 | C#C[C@]1(OC(C)=O)CC[C@H]2[C@@H]3CCC4=CC(=NO)CC[C@@H]4[C@H]3CC[C@@]21CC (mixture of isomers) [Norgestimate] (20 µM) | 1.25 | 0.998 | 1.01 | 0.991 | 1.01 (inactive) | 0.656 (inactive) | 0.888 (inactive) | 1.05 (inactive) | 0.985 (inactive) | 1.02 (inactive) | 0.993 (inactive) | 0.905 (inactive)
21 | OC[C@H]1O[C@@](CO)(O[C@H]2O[C@H](CO)[C@@H](O)[C@H](O)[C@H]2O)[C@@H](O)[C@@H]1O [Sucrose] (50 µM) | 1.08 | 0.938 | 1.09 | 1.12 | 0.917 (inactive) | 1.07 (inactive) | 1.08 (inactive) | 1 (inactive) | 0.977 (inactive) | 0.964 (inactive) | 1.05 (inactive) | 1.12 (inactive)
22 | Cc1[nH]cnc1CN1CCc2c(c3ccccc3n2C)C1=O [Alosetron hydrochloride] (20 µM) | 1.17 | 0.97 | 1.02 | 1.13 | 0.979 (inactive) | 1.04 (inactive) | 0.996 (inactive) | 0.971 (inactive) | 1.02 (inactive) | 0.945 (inactive) | 1.01 (inactive) | 0.975 (inactive)
